ELG1 genotoxic = genotoxicity induction in ELG1-luciferase HEK293T cells; HEK293T ELG1-luciferase reporter, luminescence, 16 h; 330,000 tested, 1.3% active; Potency, µM (doses to about 46 µM), for the others: at the highest dose activity change, positive = activation, most hits filed as activators; AID 504466; note: % of control where 0% means no effect; nearly all actives have a fitted effect of over 60% in size
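ELG1-luciferase HEK293T cells, 2,000/well; compound pinned in; 16 hr, 37 °C, 5% CO2; ONE-Glo, 30 min RT; luminescence on CCD imager.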
KinaseGlo FLuc = blocks Kinase-Glo luciferase, a counter-screen artifact; 200,000 tested, 0.28% active; Kinase-Glo luciferase, ATP luminescence, 8 min; AID 1379; Q27757; Potency, µM (highest dose often 38.3 µM), without a hit: at the highest dose activity change, negative = inhibition, actives largely listed as inhibitors; note: % is set by controls: 0 for no effect and ±100 for the full control effect; nearly all actives have a fitted effect of over 60% in size
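Luminescence was the read-out, taken after 8-minute incubation at ambient temperature. Luciferase turned over luciferin with 10 uM ATP in imidazole pH 7.2 buffer containing KCl, MgCl2, Tween 20 and BSA.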
Rab9 prom act = Rab9 promoter activation; Potency, µM (top dose mostly 9.22 µM), for inactives: at the highest dose activation, negative = inhibition, usual class: activators; 320,000 tested, 2.8% active; Huh7 Rab9 promoter-luciferase reporter, luminescence, 24 h; note: % of control where 0% means no effect; nearly all actives have a fitted effect of over 60% in size
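Measured in stably transfected Huh7 cells bearing a Rab9 promoter–luciferase construct: 24 h compound treatment at 37 °C, followed by luminescence detection.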
FLuc counter = inhibits or activates purified firefly luciferase, miR-21 counter-screen; P08659; purified FLuc, Km substrates, luminescence inhibition; Potency, µM (highest dose often 57.5 µM), without a hit: at the top dose activity change, negative = inhibition, hits mostly inhibitors; 360,000 tested, 6.9% active; AID 588342;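 note: plate controls were vehicle for no effect and reference inhibitor for full effect; nearly all actives have a fitted effect of over 55% in size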
Target sequence (P08659 whole entry, looked up): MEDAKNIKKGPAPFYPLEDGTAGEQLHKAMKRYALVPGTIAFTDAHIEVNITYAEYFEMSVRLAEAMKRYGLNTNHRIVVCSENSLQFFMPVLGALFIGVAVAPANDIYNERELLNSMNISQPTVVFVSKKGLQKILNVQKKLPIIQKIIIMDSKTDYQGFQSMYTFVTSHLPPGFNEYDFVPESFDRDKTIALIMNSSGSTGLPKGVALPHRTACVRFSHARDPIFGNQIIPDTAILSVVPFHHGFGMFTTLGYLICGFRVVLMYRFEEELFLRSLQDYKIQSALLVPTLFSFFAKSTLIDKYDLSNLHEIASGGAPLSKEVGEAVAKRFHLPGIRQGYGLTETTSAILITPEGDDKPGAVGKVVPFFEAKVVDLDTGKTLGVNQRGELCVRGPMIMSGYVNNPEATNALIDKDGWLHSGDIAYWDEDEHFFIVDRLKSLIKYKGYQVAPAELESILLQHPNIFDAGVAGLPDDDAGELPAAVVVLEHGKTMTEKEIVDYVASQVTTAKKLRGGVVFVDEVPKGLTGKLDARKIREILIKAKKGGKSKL
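Purified P. pyralis luciferase (10nM final) with 10uM D-luciferin and 10uM ATP (Km levels) in 50mM Tris acetate pH 7.5, 10mM Mg acetate, 0.01% Tween-20, 0.05% BSA; qHTS 6-point titration, ~60 µM downward; luminescence read.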
NPC1 promoter act = activators of NPC1 promoter; Huh7 NPC1 promoter luciferase reporter, 24 h; Potency, µM (series often up to 9.22 µM), for the others: top-dose activation, usual class: activators; 320,000 tested, 2.4% active; note: % of control where 0% means no effect; nearly all actives have a fitted effect of over 60% in size
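Luminescence read-out of NPC1 promoter-driven luciferase in stably transfected Huh7 cells; compounds delivered in DMSO and left 24 h at 37C, 5% CO2, qHTS titration format.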
SMN2 splice enh = increases expression of the SMN2 splice variant | HEK293 SMN2-luciferase splicing reporter, luminescence, 30-36 h | Potency, µM (doses to about 46.1 µM), without a hit: at the highest dose activity change, positive = activation, usual class: activators | 210,000 tested, 2.8% active; note: % of control where 0% means no effect; nearly all actives have a fitted effect of over 55% in size
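HEK293 cells carry an SMN2 […]–luciferase reporter in which exon 7 inclusion puts luciferase in frame. Cells were plated 10-12 h before compound addition, then incubated 30-36 h at 37C. ONE-Glo luminescence was read; sodium butyrate at 4.5 mM final served as control.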
* = called active by the depositor; u = inconclusive; x = no result shown; [ ] = another dose, or the depositor's remark. This is a sample that favours compounds with a hit; in the whole collection about 7.4% have one here. Calls come from the whole dose curve; as a rule, active = well fitted curve in the direction sought with a large enough effect; inconclusive = small, poorly fitted or top-dose-only effect, or another doubt; inactive = no such curve, though single readings can be large; an effect the other way counts as inactive or inconclusive. Potency is the fitted concentration of half-maximal effect.

SMILES | ELG1 genotoxic | KinaseGlo FLuc | Rab9 prom act | FLuc counter | NPC1 promoter act | SMN2 splice enh
Cc1ccc([N+](=O)[O-])cc1N=Nc1c(C)[nH]n(C(N)=S)c1=O | -2% | x | -6% | -1% | -1% | x
O=C(NC(=S)Nc1cccc([N+](=O)[O-])c1)c1ccco1 | 6% | -2% | 28% | 2% | 16% | 28%
COc1ccc2cc(C(=O)N(C)CC(=O)Nc3ccccc3Br)ccc2c1 | 1% | x | 26% | 21µM* | 11% | x
Cc1cc(N2CC(C(=O)Nc3nccs3)CC2=O)ccc1C(C)C (stereo not drawn) | -4% | x | 13% | 11µM* | 1% | x
Fc1ccccc1N=C1NN=C(c2ccccc2)CS1 | u | -3% | u | 13µM* | 2.5µM* | 13µM*
CCSc1ncc(Cl)c(C(=O)N(Cc2ccc(N(C)C)cc2)Cc2ccco2)n1 | x | x | x | -10% | x | -19%
COc1ccc(NC(=O)CN(C)C(=O)c2cc3c(s2)CCC(C)C3)cc1 (stereo not drawn) | 10% | x | 4% | 15µM* | -4% | x
Cc1ccc(Cn2nc(C)c(NC(=O)c3noc4c3CCCCC4)c2C)cc1 | -8% | -3% | 1% | 2% | -1% | -33%
CCc1cccc(C)c1NC(=O)CN(C)S(=O)(=O)c1cccc2nsnc12 | x | x | x | -2% | x | -16%
CCCc1cc(=O)[nH]c2nnc(SCC(=O)Nc3ccc(C(C)=O)cc3)n12 | 1% | x | 1% | 1% | -3% | x
Cc1sc(NC(=O)c2ccco2)c(C(c2cccnc2)N2CCN(c3ccc(F)cc3)CC2)c1C (stereo not drawn) | 0.52µM* | 1% | -9% | 0% | -14% | -68%
O=C(CSc1cccc2cccc(Cl)c12)NC1=NCCS1 | 0% | 5% | -9% | u | 0% | 7%
Cc1ccc2c(CC(=O)Nc3c(C(=O)c4ccc(F)cc4)oc4ccccc34)coc2c1 | x | x | x | -5% | x | 0%
CC(C)[C@]1(c2ccc(Cl)cc2)ON(c2ccccc2C(F)(F)F)C1=O | -3% | x | -5% | -1% | -6% | x
O=C1NN(c2ccc(Cl)c(Cl)c2)C(=O)/C1=C/c1ccc(-c2ccccc2C(=O)O)o1 | 1% | x | -4% | u | -3% | x
Cc1cc(C)n2c(Br)c(CSc3nc4ccccc4s3)nc2n1 | u | -3% | u | u | u | 11µM*
CCN(Cc1ccccc1)C(=O)c1cc2ccc3cccnc3c2[nH]1 | x | x | x | 9.5µM* | x | x
O=C(C1CCCO1)N1CCN(c2c3c(nc4cc(-c5ccc(F)cc5)nn24)CCC3)CC1 (stereo not drawn) | 0% | 4% | 2% | 4.8µM* | 1% | -2%
COC(=O)N1CCC2(CC1)CN(c1ccncc1)C2 | x | 0% | x | x | x | -5%
Cc1cc(C)nc(NC(=S)NC(=O)c2ccccc2)n1 | 3% | x | u | 1% | u | x
COc1cccc(NC(=O)Nc2ccc3c(c2)nnn3C)c1 | 10% | 2% | u | 6.7µM* | u | 18µM*
CCN(CC(=O)Nc1c(F)cccc1F)C(=O)c1cccc(S(=O)(=O)N2CCCCCC2)c1 | -5% | x | -8% | 5% | -4% | x
O=C1CCOc2cc(OCc3ccccc3)ccc21 | 10µM* | u | 1µM* | 1.5µM* | 1µM* | 2.2µM*
O=c1/c(=C/c2ccc(O)cc2)sc2n1CCCN=2 | u | x | 2.8µM* | 9.5µM* | 1% | x
Cc1ccc(-c2nc3cc(C(C)C)ccc3o2)cc1NC(=O)c1cc([N+](=O)[O-])ccc1N1CCOCC1 | x | x | x | 1.3µM* | x | -46%
O=C(/C=C/Nc1ccc(F)c(F)c1)c1cccs1 | u | x | 2.5µM* | 0.95µM* | 3.2µM* | x
Cc1ccc(CNC(=O)C(=O)NCC(c2cccs2)S(=O)(=O)c2cccs2)cc1 (stereo not drawn) | x | x | x | -9% | x | x
COC(=O)CSc1nnc(SCc2ccc(OC)cc2)s1 | 0% | 1% | -11% | 24µM* | 0% | 1%
